Laboratory results reported in PubChem BioAssay (NCI).
About 83,000 compounds went through this panel and 20% of them were active in at least one assay; those are over-represented in the sample as a whole.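 Cell lines were cultured in 96-well plates, exposed to a single compound concentration, and assessed for percent growth 48 hours later.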 A number with no mark means an inactive call. Calls of active or inactive are those of the source. How the source made its calls: active means growth percent below 10; inactive means the rest.

What was measured:
Test in all cases: NCI-60 one-dose screen, 48 h (100 = growth as untreated, 0 = no growth, -100 = all killed)
Settings in all cases: 10 µM unless noted
[1] = system: HCT-15 colon
[2] = system: HT29 colon
[3] = system: SNB-75 CNS
[4] = system: SNB-19 CNS
[5] = system: U251 CNS
[6] = system: PC-3 prostate
[7] = system: SK-MEL-5 melanoma
[8] = system: UACC-62 melanoma
[9] = system: LOX IMVI melanoma
[10] = system: SK-MEL-28 melanoma
[11] = system: SK-MEL-2 melanoma
[12] = system: EKVX NSCLC
[13] = system: SN12C renal
[14] = system: UO-31 renal
[15] = system: TK-10 renal
[16] = system: ACHN renal
[17] = system: CAKI-1 renal
[18] = system: A498 renal
[19] = system: CCRF-CEM leukemia
[20] = system: MOLT-4 leukemia

## COc1ccc2c(c1)C(C)Cc1c(ncnc1-n1cnc3cc(C)ccc31)N2C (centres undefined)
[1]
  growth: 13.2%
[2]
  growth: 5.82% (active)
[3]
  growth: 63.3%
[4]
  growth: 33.5%
[5]
  growth: 18.5%
[6]
  growth: 24.7%
[7]
  growth: -14.1% (active)
[8]
  growth: 36.1%
[9]
  growth: 21.9%
[10]
  growth: 64.3%
[11]
  growth: 47.4%
[12]
  growth: 40.3%
[13]
  growth: 30.1%
[14]
  growth: 43.5%
[15]
  growth: 53.6%
[16]
  growth: 29%
[17]
  growth: 23.2%
[18]
  growth: 6.42% (active)
[19]
  growth: 7.96% (active)
[20]
  growth: 11%

## CCN(CC)CCN1C(=O)c2c(c3c4ccccc4[nH]c3c3ccc4ccccc4c23)C1=O
[1]
  growth: -74.4% (active)
[2]
  growth: -45.5% (active)
[3]
  growth: 76.1%
[4]
  growth: 84.9%
[5]
  growth: -89.3% (active)
[6]
  growth: -74.6% (active)
[7]
  growth: -23% (active)
[8]
  growth: 76.8%
[9]
  growth: -88.3% (active)
[10]
  growth: 0.268% (active)
[11]
  growth: 97.7%
[12]
  growth: 18.6%
[13]
  growth: -89.2% (active)
[14]
  growth: 14.3%
[15]
  growth: -86.2% (active)
[16]
  growth: 36.6%
[17]
  growth: 50.7%
[18]
  growth: 35.1%
[19]
  growth: -8.15% (active)
[20]
  growth: -29.5% (active)

## COc1ccc(-c2cc(-c3cc(OC)ccc3OC)nc(SCC(C)=O)c2C#N)cc1
[1]
  growth: 52.7%
[2]
  growth: 81.8%
[3]
  growth: 42.7%
[4]
  growth: 75.8%
[5]
  growth: 74.4%
[6]
  growth: 56.2%
[7]
  growth: 65.7%
[8]
  growth: 67.1%
[9]
  growth: 57.9%
[10]
  growth: 68%
[11]
  growth: 78.6%
[12]
  growth: 51.6%
[13]
  growth: 76.7%
[14]
  growth: 41.1%
[15]
  growth: 101%
[16]
  growth: 56.5%
[17]
  growth: 40.6%
[18]
  growth: 39%
[19]
  growth: 69.2%
[20]
  growth: 37.9%

## Ic1ccc(Nc2nc3nonc3nc2Nc2ccc(I)cc2)cc1
[1]
  growth: -11.5% (active)
[2]
  growth: 0.391% (active)
[3]
  growth: 24.7%
[4]
  growth: 22.4%
[5]
  growth: 6.94% (active)
[6]
  growth: 4.36% (active)
[7]
  growth: -81.2% (active)
[8]
  growth: -28.2% (active)
[9]
  growth: -3.56% (active)
[10]
  growth: 12.2%
[11]
  growth: -55.2% (active)
[12]
  growth: 4.77% (active)
[13]
  growth: 7.43% (active)
[14]
  growth: -0.338% (active)
[15]
  growth: 2.2% (active)
[16]
  growth: 4.88% (active)
[17]
  growth: 7.67% (active)
[18]
  growth: -22% (active)
[19]
  growth: -1.76% (active)
[20]
  growth: -29% (active)

## Cc1cc(C(=O)CCCC(=O)c2cc(C)c(O)c(C)c2)cc(C)c1O
[1]
  growth: 79.2%
[2]
  growth: 92.3%
[3]
  growth: 69.7%
[4]
  growth: 88.1%
[5]
  growth: 89.6%
[6]
  growth: 84.1%
[7]
  growth: 29.2%
[8]
  growth: 96.8%
[9]
  growth: 87.2%
[10]
  growth: 105%
[11]
  growth: 101%
[12]
  growth: 111%
[13]
  growth: 97.8%
[14]
  growth: 83.6%
[15]
  growth: 105%
[16]
  growth: 91%
[17]
  growth: 93.5%
[18]
  growth: 91.9%
[19]
  growth: 96.6%
[20]
  growth: 106%

## CC(C)Cc1nc(Nc2ccccc2)[nH]c(=O)c1C#N
[1]
  growth: 60.5%
[2]
  growth: 51.7%
[3]
  growth: 62.4%
[4]
  growth: 54.8%
[5]
  growth: 55.8%
[6]
  growth: 38%
[7]
  growth: 48.7%
[8]
  growth: 19.5%
[9]
  growth: 48.7%
[10]
  growth: 55.9%
[11]
  growth: 40.5%
[12]
  growth: 59.4%
[13]
  growth: 52.8%
[14]
  growth: 14%
[15]
  growth: 82%
[16]
  growth: 57.5%
[17]
  growth: 50.9%
[18]
  growth: 19.4%
[19]
  growth: 60.2%
[20]
  growth: 61.6%

## COc1ccc(/C=C(\C(=O)NCc2cccnc2)S(=O)(=O)c2ccccc2)cc1OC
[1]
  growth: 28.3%
[2]
  growth: 9.86% (active)
[3]
  growth: 54.2%
[4]
  growth: 38.4%
[5]
  growth: 32.2%
[6]
  growth: 36.5%
[7]
  growth: 64.6%
[8]
  growth: 34.9%
[9]
  growth: 4.04% (active)
[10]
  growth: 34.6%
[11]
  growth: 54.6%
[12]
  growth: 38.9%
[13]
  growth: 10.9%
[14]
  growth: 38.8%
[15]
  growth: 46.4%
[16]
  growth: 52.8%
[17]
  growth: 36.1%
[18]
  growth: 51%
[19]
  growth: 9.07% (active)
[20]
  growth: 39.3%

## O=C(NC1CCC(Br)CC1)C1CCCC(S(=O)(=O)NC2CCCCC2)C1 (centres undefined)
[1]
  growth: 18.8% [25 µM]
[2]
  growth: 28.7% [25 µM]
[3]
  growth: 27.4% [25 µM]
[4]
  growth: 26.8% [25 µM]
[5]
  growth: 18.5% [25 µM]
[6]
  growth: 4.26% [25 µM] (active)
[7]
  growth: -68% [25 µM] (active)
[8]
  growth: 9.41% [25 µM] (active)
[9]
  growth: 15.8% [25 µM]
[10]
  growth: 24.7% [25 µM]
[11]
  growth: 17.9% [25 µM]
[12]
  growth: -19.3% [25 µM] (active)
[13]
  growth: 22.2% [25 µM]
[14]
  growth: 8.5% [25 µM] (active)
[15]
  growth: 18.4% [25 µM]
[16]
  growth: 15.9% [25 µM]
[17]
  growth: 13.5% [25 µM]
[18]
  growth: -5.7% [25 µM] (active)
[19]
  growth: 18.3% [25 µM]
[20]
  growth: 7.81% [25 µM] (active)

## OC1(c2ccccc2)c2ccccc2N(c2ccccc2)c2ccc(Cl)cc21 (centres undefined)
[1]
  growth: -44.2% (active)
[2]
  growth: -77.5% (active)
[3]
  growth: -57.6% (active)
[4]
  growth: -91.6% (active)
[5]
  growth: -87.9% (active)
[6]
  growth: -75.1% (active)
[7]
  growth: -97.6% (active)
[8]
  growth: -92% (active)
[9]
  growth: -93.6% (active)
[10]
  growth: -97.1% (active)
[11]
  growth: -72.1% (active)
[12]
  growth: -81.8% (active)
[13]
  growth: -81.6% (active)
[14]
  growth: -95% (active)
[15]
  growth: -95.5% (active)
[16]
  growth: -99.5% (active)
[17]
  growth: -9.02% (active)
[18]
  growth: -62.6% (active)
[19]
  growth: -13% (active)
[20]
  growth: 1.26% (active)

## CCOC(=O)CC1CSC(N/N=C/c2ccc(F)c(Br)c2)=N1 (centres undefined)
[1]
  growth: 101%
[2]
  growth: 84.8%
[3]
  growth: 109%
[4]
  growth: 110%
[5]
  growth: 94.7%
[6]
  growth: 103%
[7]
  growth: 101%
[8]
  growth: 103%
[9]
  growth: 101%
[10]
  growth: 107%
[11]
  growth: 104%
[12]
  growth: 104%
[13]
  growth: 114%
[14]
  growth: 82.9%
[15]
  growth: 102%
[16]
  growth: 106%
[17]
  growth: 95.5%
[18]
  growth: 95.7%
[19]
  growth: 90%
[20]
  growth: 88.5%

## COc1cc(/C=C/C(=O)N2CCN(C(=O)c3cc(OC)c(OC)c(OC)c3)CC2)ccc1OCCCOc1cc2c(cc1OC)C(=O)N1CCC[C@H]1C=N2
[1]
  growth: 43.4%
[2]
  growth: 13.5%
[3]
  growth: -48.1% (active)
[4]
  growth: 13.8%
[5]
  growth: 7.58% (active)
[6]
  growth: -43% (active)
[7]
  growth: 2.69% (active)
[8]
  growth: -90.1% (active)
[9]
  growth: 1.38% (active)
[10]
  growth: -47.3% (active)
[11]
  growth: -42.4% (active)
[12]
  growth: 8% (active)
[13]
  growth: 13.9%
[14]
  growth: -12.8% (active)
[15]
  growth: 6.61% (active)
[16]
  growth: 0.236% (active)
[17]
  growth: 3.12% (active)
[18]
  growth: -55.8% (active)
[19]
  growth: -1.17% (active)
[20]
  growth: 7.57% (active)

## CC(O)CNC(Cc1ccccc1)c1ccc2c(c1)OCO2 (centres undefined)
[1]
  growth: 104%
[2]
  growth: 65.5%
[3]
  growth: 90.2%
[4]
  growth: 101%
[5]
  growth: 97.3%
[6]
  growth: 65.8%
[7]
  growth: 100%
[8]
  growth: 91.4%
[9]
  growth: 92.5%
[10]
  growth: 72.3%
[11]
  growth: 65%
[12]
  growth: 96.6%
[13]
  growth: 105%
[14]
  growth: 69.7%
[15]
  growth: 82.9%
[16]
  growth: 101%
[17]
  growth: 93.1%
[18]
  growth: 89.9%
[19]
  growth: 96.3%
[20]
  growth: 95.4%

## O=S(=O)(Nc1cc(F)cc(F)c1)c1ccc(-c2cnc(C3CC3)o2)cc1
[1]
  growth: 20%
[2]
  growth: 4.44% (active)
[3]
  growth: -3.36% (active)
[4]
  growth: 30%
[5]
  growth: 33%
[6]
  growth: 48.1%
[7]
  growth: 29.4%
[8]
  growth: 33.7%
[9]
  growth: 36.3%
[10]
  growth: 60.8%
[11]
  growth: 39.9%
[12]
  growth: 52.5%
[13]
  growth: 46.9%
[14]
  growth: 50.1%
[15]
  growth: 63.1%
[16]
  growth: 43.5%
[17]
  growth: 32.7%
[18]
  growth: 1.5% (active)
[19]
  growth: 32.2%
[20]
  growth: 39.1%

## CCOC(=O)c1[nH]cc2c1CCc1sc(Nc3ccccn3)nc1-2
[1]
  growth: 67.2%
[2]
  growth: 77%
[3]
  growth: 82.2%
[4]
  growth: 85.2%
[5]
  growth: 69%
[6]
  growth: 56.7%
[7]
  growth: 63.5%
[8]
  growth: 86.5%
[9]
  growth: 81.7%
[10]
  growth: 103%
[11]
  growth: 84.8%
[12]
  growth: 58.4%
[13]
  growth: 91.8%
[14]
  growth: 70.2%
[15]
  growth: 116%
[16]
  growth: 76.6%
[17]
  growth: 82.3%
[18]
  growth: 62.2%
[20]
  growth: 55.2%
